# Source: PubChem
# The list is not random: actives were taken first. Their share in the collection is about 5.4%.
# GAA850 FXN act: increases GAA850 frataxin promoter reporter activity; hit rate 0.56% among 360,000; activation, % at 6 µM; HEK293 lucGAA850 FXN promoter luciferase reporter, 24 h; percent of 10 µM SAHA response;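 active = activation above the average of all compounds screened plus 3 SD, cutoff fixed separately per campaign, cut at about 7.5% in these data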;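 note: 0% = DMSO wells and 100% = 10 µM SAHA wells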
# DAX1 inh: inhibitors of human orphan nuclear receptor DAX1 (NR0B1); P51843; HEK293 Gal4-DAX1 luciferase reporter, luminescence; inhibition, % at 6.75 µM; hit rate 0.99% among 340,000; AID 504766;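 active = inhibition above the mean over all tested compounds plus 3 SD, cut at about 4.2% in these data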;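 note: 0% = DAX1-transfected cells with DMSO and 100% = empty-vector control cells with DMSO; inhibition shows as a rise in luminescence from relieved DAX1 repression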
# Target sequence (P51843 207-470 limits assumed): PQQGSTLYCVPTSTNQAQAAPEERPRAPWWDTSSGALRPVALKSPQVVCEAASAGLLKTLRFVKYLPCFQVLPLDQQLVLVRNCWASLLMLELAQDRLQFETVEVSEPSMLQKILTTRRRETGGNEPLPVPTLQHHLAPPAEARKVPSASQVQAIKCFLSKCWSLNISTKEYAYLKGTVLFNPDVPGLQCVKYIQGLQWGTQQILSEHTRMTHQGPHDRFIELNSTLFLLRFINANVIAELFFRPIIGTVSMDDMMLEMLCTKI
# HSF1 inhib: HSF1 inhibition; NIH3T3-HGL HSE-luciferase, MG132-induced, luminescence 8 h; stronger effect = lower value; activity change, negative = inhibition, % at 7.5 µM (by protocol); hit rate 0.77% among 300,000; AID 2098;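 active = more than half of replicate wells show activity change below -50%, luminescence cut by over half; inconclusive = some wells, but at most half, below -50%; inactive = no replicate well below -50%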;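 note: luciferase reports HSF-1 transcriptional activity via heat shock element; 0% = median of DMSO wells and -100% = zero luminescence signal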
# AHR activator: human AHR activation | AHR-responsive luciferase reporter cells, luminescence | activation, % at 5 µM | hit rate 2.5% among 320,000 | AID 2796; in the data active = activation above about 47%;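 note: 0% = vehicle wells and 100% = reference agonist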
# HSF1 activator: increases HSF-1 driven luciferase reporter signal | NIH3T3-HGL HSF-1 luciferase reporter, MG132, 8 h; 100% = twice DMSO control signal | AID 504408 | activation, % at 9 µM | hit rate 1.7% among 300,000;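 active = mean replicate activation of at least 50% with a set share of replicates each reaching 50%; inconclusive = only one of those two conditions met; inactive = mean below 50% and too few replicates reaching it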;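 note: 0% = median of the neutral control wells and 100% = twice that signal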
# GAA30 counter: GAA30 FXN promoter activation counter-screen; shares compounds with GAA850 FXN act; HEK293 lucGAA30 FXN promoter luciferase, 24 h; DMSO = 0%, 5 µM ipriflavone = 100%; activation, % at 6 µM; hit rate 66% among 1,900; AID 588350;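 active = mean activation above the mean of solvent-only control wells plus 3 SD, cut at about 22% in these data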;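 note: counterscreen of GAA850 promoter hits where activity marks nonselective or luminescence artifacts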
# GAA850 confirm: GAA850 FXN promoter activation confirmation; shares compounds with GAA850 FXN act; hit rate 86% among 1,900; activation, % at 6 µM; HEK293 lucGAA850 FXN promoter luciferase reporter, 24 h; 100% = activation by SAHA; AID 588351;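 active = mean activation above a set limit taken from the primary screen, cut at about 8% in these data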;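 note: 0% = DMSO wells and 100% = 10 µM SAHA wells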
# Numbers without * were called inactive; ? = inconclusive; / = no result shown.
SMILES,GAA850 FXN act,DAX1 inh,HSF1 inhib,AHR activator,HSF1 activator,GAA30 counter,GAA850 confirm
COCCCNc1nc(SCc2ccccc2)nc2sc3c(c12)CCC3,14.3*,1.4,1.1,7.0,32.2,30.6*,21.5*
Cc1cccc(C2CC(c3ccccc3)Nc3ncnn32)c1 (stereo unspecified),18.5*,5.6*,-2.1,1.3,-4.0,9.5,9.6*
Nn1cnc2c(ncn2C2OC(CO)C(O)C2O)c1=O (stereo unspecified),13.2*,/,/,/,/,13.9,5.5
CC(Oc1cc2oc(=O)cc(-c3ccccc3)c2cc1Cl)C(=O)NCC1CCC(C(=O)O)CC1 (stereo unspecified),11.2*,2.9,-10.4,-0.8,-25.3,20.4,8.8*
C=CCC[C@@H](Cc1ccc(F)cc1)C(=O)OC[C@@H](Cc1c[nH]c2ccccc12)NC(=O)[C@H](CC=C)CC(=O)N[C@H](CO)Cc1ccccc1,-7.0,0.6,/,0.7,/,/,/
COc1cccc(NC(=O)CCC2CCN(C(=O)c3ccc(C(C)=O)s3)CC2)c1,1.1,0.1,-2.5,-3.4,-8.6,/,/
COC(=O)[C@]1(C)N[C@H](CN(C)C(=O)Nc2ccccc2)[C@@H]2C(=O)N(Cc3ccccc3)C(=O)[C@@H]21,9.4*,0.1,/,-0.9,/,22.0*,9.8*
NS(=O)(=O)c1cccc(NC(=O)CSc2nc3ccccc3c(=O)n2CC2CCCO2)c1 (stereo unspecified),1.4,-1.4,/,/,/,/,/
O=C(NC(=O)c1cccc(Cl)c1)OC[C@@H]1CCCN2CCCCC12 (stereo partly specified),1.8,-1.2,-5.6,-1.7,3.7,/,/
N#C/C(=C/c1ccco1)c1nc2ccccc2s1,7.7*,1.7,43.9,30.4,99.7*,142.3*,45.4*
CC(=O)Nc1ccc(N(CC(O)Cn2c3ccccc3c3ccccc32)S(=O)(=O)c2ccc(C)cc2)cc1 (stereo unspecified),16.4*,-1.4,20.5,43.0,26.2,2.3,12.4*
CN1CCN(S(=O)(=O)c2ccc(-c3ccc(Cl)cc3)cc2)CC1,13.1*,1.6,5.5,4.8,10.3,45.6*,12.8*
CCOC(=O)NC(=O)/C(C#N)=C\Nc1ccc(Cl)cc1Cl,8.3*,-0.3,13.3,6.4,3.4,21.6,4.9
CC(C)(C)OC(=O)C[C@H]1C/C=C\C[C@H](CC(=O)NCCO)C(=O)NC[C@@H](c2ccccc2)OC1=O,-2.1,0.0,/,-1.7,/,/,/
Cc1cc(NC(=O)CSc2nc(C(C)C)nc3sc(C)c(C)c23)no1,7.9*,2.7,-9.6,0.7,5.3,-6.3,12.9*
O=C(N/N=C\c1ccco1)Nc1cccc(Cl)c1,9.0*,0.8,30.3,51.7*,69.0*,102.6*,37.6*
CC1CCCc2sc3nc(N4CCN(CCO)CC4)n4ncnc4c3c21 (stereo unspecified),8.1*,1.2,-3.3,31.2,-1.3,32.5*,21.5*
CC1=CC(=C(C#N)c2nc3ccccc3s2)C=C(C)N1CC1CCCO1 (stereo unspecified),7.8*,-0.8,6.9,24.6,2.7,39.0*,32.1*
CCOc1ccc(/C(O)=C2/C(=O)C(=O)N(c3ccccn3)C2c2ccc(F)cc2)c(C)c1 (stereo unspecified),0.0,2.7,-4.2,-1.3,-16.1,/,/
Cn1cc(SCC(=O)Nc2ccc3c(c2)OCO3)c2ccccc21,-0.1,0.0,-1.5,35.0,-7.7,/,/
COc1ccc2c(c1)[C@H]1[C@H](CO2)[C@H](c2ccccc2)[C@]2(C)C(=O)N(Cc3ccc(C)cc3)CC(=O)N12,12.6*,1.7,/,-0.3,/,11.5,9.0*
OCC1OC(n2cnc3c(NC4CCCCC4)ncnc32)C(O)C1O (stereo unspecified),9.6*,-1.0,-1.8,0.9,-0.7,37.1*,16.7*
CC(=O)NC(CC(=O)OCC(=O)c1c(N)n(CC(C)C)c(=O)n(C)c1=O)c1ccccc1 (stereo unspecified),0.5,-1.6,-8.4,-0.8,-15.1,/,/
CC(=O)c1cnc2cc(-c3ccccc3)nn2c1C,6.5,0.6,19.0,8.3,15.1,/,/
CCC(=O)Nc1cc(OC)c(NC(=S)Nc2ccccc2CC)cc1OC,-2.1,0.4,/,/,/,/,/
CCN(CC)c1ccc(S(=O)(=O)N2CCCCC2)cc1NC(=O)CN1C(=O)NC2(CCCC2)C1=O,9.0*,-0.3,7.1,-2.2,9.6,20.9,10.4*
COC(=O)C1=CN(Cc2ccccc2)C=C(C(=O)OC)C1c1cc(F)ccc1F,-1.1,-0.6,21.7,-0.2,14.4,/,/
